# From PubChem
# PfHsp90 yeast 2: reduces growth (ATP signal) of yeast expressing P. falciparum Hsp90. S. cerevisiae expressing PfHsp90, BacTiter-Glo ATP, 48 h; yeast lacking PDR1 and PDR3 efflux regulators. inhibition, % at 9.4 µM. AID 504621. actives 0.32% (n = 310,000);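 active means every replicate shows inhibition above about 80%, whatever the replicate mean, limit read from the data; inconclusive means mean inhibition reaches the set limit but some replicate falls short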;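 further: 0% = DMSO neutral controls and 100% = 20 µM radicicol positive controls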
# tim23-1 inh: growth inhibitors of tim23-1 mutant yeast; actives 1.3% (n = 330,000); S. cerevisiae tim23-1 growth, BacTiter-Glo luminescence, 24 h; inhibition, % at 20 µM; AID 463212;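 active means growth inhibition of the mutant yeast at or above 50%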;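 further: temperature-sensitive mutant grown at 25 °C; plate controls were DMSO-treated mutant yeast for no effect and medium wells lacking yeast for full effect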
# Calb FLC: C. albicans growth modulation with fluconazole; growth inhibition, % (concentration not given with the values); C. albicans CaCi-2 (fluconazole-resistant clinical isolate) + fluconazole, Alamar Blue growth, 48 h; actives 0.57% (n = 300,000);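 active means growth inhibition above about 58% in most replicates, limit read from the data, passing the limit was not always enough; inconclusive means exactly half the replicates above a set limit; inactive means most replicates below a set limit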;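 further: all wells also contain fluconazole at 8 µg/ml as a sub-toxic cotreatment; 0% = median of DMSO wells and 100% = median of geldanamycin control wells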
# TIM10 inh: TIM10 yeast growth inhibition. AID 463195. inhibition, % at 10 µM. actives 1.4% (n = 330,000). S. cerevisiae TIM10 strain growth, BacTiter-Glo luminescence, 24 h;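 active means inhibition of 40% or more at the single tested concentration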;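 further: wild-type TIM10 isogenic control strain grown at permissive 25 °C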
# SKKanGAS inh: SKKanGAS growth inhibition | inhibition, % at 7.5 µM | AID 1662 | actives 1.3% (n = 300,000) | S. pyogenes SKKanGAS, kanamycin growth, BacTiter-Glo, 6 h;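 active means mean replicate score, as percent of positive control median, at least 50; inconclusive means mean below 50 but one replicate at or above 50; inactive means mean and every replicate below 50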;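 further: strain carries kanamycin resistance gene driven by streptokinase promoter and grows in 40 µg/ml kanamycin; loss of luminescence reflects streptokinase promoter inhibition or plain growth inhibition; 0% = median of DMSO wells and 100% = positive control at its reference dose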
# tim10-1 inh: tim10-1 yeast growth inhibition. S. cerevisiae tim10-1 ts strain growth, BacTiter-Glo, 24 h. actives 2.2% (n = 330,000). inhibition, % at 20 µM;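 active means inhibition of at least 40%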;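 further: mutant grown at 25 °C; 0% = DMSO wells with yeast and 100% = wells holding no yeast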
# tim10-1 confirm: confirmation of tim10-1 mutant yeast growth inhibitors; shares compounds with tim10-1 inh; S. cerevisiae tim10-1 ts strain growth, BacTiter-Glo, 24 h; inhibition, % at 20 µM; actives 56% (n = 7,400);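 active means inhibition of yeast growth at or above a set limit in either of two repeat tests at 20 µM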;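 further: tim10-1 mutant grown at permissive 25 °C to find synthetic lethal compounds; 0% = DMSO yeast wells and 100% = medium wells without yeast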
# Numbers without * were called inactive; ? = inconclusive; / = no result shown. Only some compounds are listed: those with a hit (about 4.7% of all), similar ones and a draw of the others.
SMILES,PfHsp90 yeast 2,tim23-1 inh,Calb FLC,TIM10 inh,SKKanGAS inh,tim10-1 inh,tim10-1 confirm
CCCCCCc1cc2cc(S(=O)(=O)c3ccc(C)cc3)c(=O)oc2cc1O,6.7,6.7,4.2,-11.6,16.3,13.7,/
CC(C)N1C(=O)/C(=C\c2nc3ccccc3c(=O)n2-c2ccccc2)c2ccccc21,-3.4,/,-4.6,/,2.1,/,/
CCCCCn1c(CN2CCN(CCO)CC2)nc2c1c(=O)n(C)c(=O)n2C,5.1,-5.3,-1.6,-8.4,3.4,-3.7,/
COc1cccc(C(=O)/C=C/c2ccc(OCC#N)c(OC)c2)c1,-19.9,38.4,15.8,37.9,-0.3,42.6*,30.6
CCC(CC)=NNc1cccc([N+](=O)[O-])c1,-10.3,9.3,-8.6,23.0,5.3,17.1,/
Nc1nonc1-c1nc2ccccc2n1CC(=O)O,5.7,5.9,-5.4,14.4,3.1,19.3,/
CCc1cccc(NS(=O)(=O)c2ccc(-n3cccn3)cc2)c1,0.8,37.9,-6.0,12.3,3.4,50.4*,17.9
O=C1/C(=C\c2cccc(O)c2)SC(=S)N1Cc1ccccc1,10.1,49.6,5.7,23.8,7.0,-19.1,/
CCC(C)OC(=O)C[N+](C)(C)CCOC1CC2CCC1(C)C2(C)C (stereo not given),-10.4,9.6,87.1*,2.5,6.4,41.2*,-4.5
Cc1ccc(S(=O)(=O)NC(=O)c2ccc(-c3ccc(-c4ccccc4)cc3)o2)c(C)c1,/,10.3,3.3,-0.5,25.4,42.7*,33.2*
CCOC(=O)C1=NN(C(=O)c2ccccc2)C(O)(c2ccc(C)cc2)C1 (stereo not given),14.0,17.6,9.8,21.0,6.9,30.7,/
Nc1ccn(CC(=O)NCCNc2ccc([N+](=O)[O-])cn2)c(=O)n1,/,4.6,/,-2.7,/,0.0,/
Cc1ccc(NC(=O)Cn2c(=O)cnc3ccccc32)cc1S(=O)(=O)N1CCOCC1,10.8,4.1,/,2.6,/,-5.6,/
O=C(Cn1nc(C(F)(F)F)c2c1CCC2)NCc1ccc(Cl)cc1,17.1,-8.8,21.0,13.8,5.6,40.8*,30.4
COCCCC1CCN(C(=O)C2CCC(=O)N(Cc3cccc(F)c3)C2)CC1 (stereo not given),7.7,0.0,-1.3,4.8,-2.0,12.1,/
O=C(c1cccc(COc2ccc(Cl)cc2Cl)c1)N1CCN(c2ccccn2)CC1,10.7,30.1,19.3,32.8,53.1*,42.2*,22.9
COc1cccc2sc(=NC(=O)CS(=O)(=O)c3ccc(Cl)cc3)n(C)c12,/,12.9,99.1*,-16.2,7.3,14.0,/
[O-][n+]1c(/C=C/c2ccccc2)ccc2ccccc21,5.8,49.9,0.2,22.6,6.6,49.0*,27.9
O=C(O)CNc1nc(-c2ccccc2)nc2ccccc12,-0.9,-0.5,-13.2,-10.6,22.8,-21.5,/
O=[N+]([O-])c1ccccc1C(O)Cc1ccccn1 (stereo not given),-4.7,/,/,/,/,/,/
Oc1ccccc1-c1cc(-c2ccco2)[nH]n1,-7.9,35.8,-39.2,12.9,12.9,-4.0,/
C/C(=N\Nc1cccc(C(F)(F)F)c1)c1ccc(O)cc1,9.4,15.8,-5.4,9.4,1.7,45.2*,-10.1
CC(C)C1OC(c2cccc(NC(=O)c3cccs3)c2)OCC1(C)C (stereo not given),-40.3,22.6,-8.1,39.3,12.8,44.1*,32.5*
Cc1cc(Nc2cc(Cl)cc(Cl)c2)nc(N)n1,-12.8,19.9,33.6,3.2,-9.9,-12.6,/
O=C(Cc1cccc(NC(=O)C2CCCN(C(=O)CCc3ccccc3)C2)c1)Nc1cccc(C(=O)N2CCCC2)c1 (stereo not given),-6.3,9.9,/,-5.3,/,1.8,/
SMILES,PfHsp90 yeast 2,tim23-1 inh,Calb FLC,TIM10 inh,SKKanGAS inh,tim10-1 inh,tim10-1 confirm
O=C(CCCSc1ccc(Cl)cc1)Nc1ccccc1O,-3.2,47.3,-2.2,33.7,-7.5,39.3,/
COc1ccc(NC(=O)CSc2nnc3n2CCCCC3)cc1,31.2,3.1,-0.1,2.1,4.0,6.9,/
COc1ccc(OC)c(CNn2c(-c3ccccc3F)nc3ccccc3c2=O)c1,-13.8,36.1,-7.4,32.9,7.8,35.2,/
O=C(NNC(=O)C1C2CCC(C2)C1C(=O)O)c1ccc(Br)o1 (stereo not given),/,15.9,99.7*,-11.6,-13.0,6.8,/
COc1ccc2nc(NC(=O)C3=NN(c4ccccc4)C(=O)CC3)sc2c1,-3.6,23.1,9.0,15.7,9.9,43.0*,27.0
COc1ccc(-c2csc(NC(=O)C3COc4ccccc4O3)n2)cc1OC (stereo not given),-57.2,39.4,-4.7,16.3,11.1,43.1*,30.9
COC(=O)C1=C(C)NC(C)=C(C(=O)O[C@@H]2CCCN(Cc3ccccc3)C2)[C@@H]1c1cccc([N+](=O)[O-])c1,15.6,27.9,/,25.7,9.4,44.7*,30.9
CC(NC(=S)Nc1ccc(S(=O)(=O)N2CCOCC2)cc1)C1CC2CCC1C2 (stereo not given),6.7,42.1,18.5,23.6,4.5,48.8*,42.8*
CC(=O)c1ccc(OCCCC(=O)NCc2nnc3ccccn23)cc1,0.5,-12.0,/,2.5,/,-5.8,/
COc1ccc(Br)cc1[C@H]1[C@@H]2C=CCC[C@@]2(C)C(=O)N1Cc1ccccc1,-25.3,6.3,-4.4,7.0,?,43.9*,37.5*
CCc1c(O)nc(SCC(=O)Nc2ccccc2OC)n(-c2ccccc2C)c1=O,-17.3,12.7,-7.9,2.5,29.9,-9.6,/
CCN(CC)c1nc(-c2cccc(OC)c2O)nc2ccccc12,-36.3,26.5,-4.6,28.8,10.2,46.6*,36.2*
NS(=O)(=O)c1ccc(NC(=S)N2CCN(C(=O)C3CCCO3)CC2)cc1 (stereo not given),2.1,-6.1,-2.0,0.8,-1.5,-9.6,/
CCn1cc(C(=O)NCCC(=O)NCCCO)c(=O)c2cc3c(cc21)OCO3,-10.9,16.7,1.6,5.8,-4.2,8.6,/
CCOc1ccc(C(=O)N2CCC3(CC2)NCCc2[nH]cnc23)cc1OCC,5.8,6.1,-19.3,2.3,1.9,18.0,/
CC(=O)Nc1ccc(S(=O)(=O)NCC(=O)N2CCN(S(=O)(=O)c3cccs3)CC2)cc1,-4.5,18.5,/,10.0,/,15.1,/
Cc1c(Cl)cccc1NC(=S)NCc1ccccc1Cl,0.3,24.9,-23.9,8.6,6.7,37.8,/
Nc1ccc(C(=O)N/N=C\c2ccc(OC(=O)c3ccccc3Cl)cc2)cc1,-16.1,-8.2,78.5*,-0.3,0.8,7.5,/
CCCC1=Nc2cc(C(=O)N3CCC(C(=O)OCC)CC3)ccc2Sc2ccccc21,5.4,22.1,7.4,-1.2,3.1,41.2*,-12.1
CC1CCC(C(C)C)C(OC(=O)Cn2c(-c3ccccc3)[n+](C)c3ccccc32)C1 (stereo not given),-9.8,6.5,17.0,16.1,12.4,17.2,/
Cc1ccc(OC(=O)C2CSC3(C)CCC(=O)N23)c(Br)c1 (stereo not given),-31.3,39.4,3.7,7.1,-3.3,49.4*,19.6
COc1ccc(OC(C)C(=O)N(C)Cc2nc(-c3cccc(C)c3)no2)cc1 (stereo not given),-17.6,14.9,-1.9,12.2,-1.2,6.1,/
